The panel holds about 83,000 compounds, 20% with a hit somewhere; the sample as a whole holds those more often.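 Results are percent growth after 48 hours of single-concentration exposure. 100 means growth as in untreated cells, lower positive values show inhibition; negative values down to -100 show cell death.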 Values without a mark were called inactive. Activity calls are given as the source filed them. How the source made its calls: active means growth percent below 10; inactive means the rest.
Assays:
Test in all cases: NCI-60 one-dose screen, 48 h (100 = growth as untreated, 0 = no growth, -100 = all killed)
Details in all cases: 10 µM unless noted
SK-MEL-2 melanoma = system: SK-MEL-2 melanoma
EKVX NSCLC = system: EKVX NSCLC
SN12C renal = system: SN12C renal
UO-31 renal = system: UO-31 renal
ACHN renal = system: ACHN renal
A498 renal = system: A498 renal
CCRF-CEM leukemia = system: CCRF-CEM leukemia
MOLT-4 leukemia = system: MOLT-4 leukemia
CAKI-1 renal = system: CAKI-1 renal

SMILES	growth (SK-MEL-2 melanoma)	growth (EKVX NSCLC)	growth (SN12C renal)	growth (UO-31 renal)	growth (ACHN renal)	growth (A498 renal)	growth (CCRF-CEM leukemia)	growth (MOLT-4 leukemia)	growth (CAKI-1 renal)
Cc1cc2c(cc1C)[n+](Cc1ccc3ccccc3n1)cn2Cc1ccc2ccccc2n1	-32% (active)	39.6%	15.2%	53.2%	56.5%	17.1%	15.1%	7.97% (active)	
CC(C)Sc1nc(Cl)c(C#N)c(-c2ccc(F)cc2)n1	98.2%	99.2%	97.3%	85.6%	101%	99.9%	6.61% (active)	7.38% (active)	104%
CC[n+]1c(/C=C/c2ccc(N3CCCC3)cc2)cccc1/C=C/c1ccc(N2CCCC2)cc1	-89.8% (active)	-76.4% (active)	-79.9% (active)	-92.6% (active)	-96.3% (active)		-7.16% (active)	10.3%	-67.9% (active)
COc1cnc2c(c1)C(=O)c1c-2n(CCCN2CCCC2)c(=O)c2cc(F)ccc12	23.1%	4.91% (active)	9.02% (active)	-96.2% (active)	-67.7% (active)	-92.8% (active)	0.937% (active)	-19.5% (active)	
CCNCCCn1c2c(c3ccc(F)cc3c1=O)C(=O)c1cc(OC)cnc1-2	-3.1% (active)	-14.4% (active)	1.58% (active)	-90.7% (active)	-47.5% (active)	-91.2% (active)	1.07% (active)	-15.6% (active)	
CCSc1nc(-c2ccc(F)cc2)c(C#N)c(=O)[nH]1	96.3%	105%	96.2%	125%	97.1%		102%	124%	98.7%
C[C@H](C(=O)N[C@@H](Cc1ccc(-c2ccccc2)cc1)C(=O)NC1CC(C)(C)N(C)C(C)(C)C1)c1ccc(-c2ccccc2)c(F)c1	-70.9% (active)	-47.8% (active)	-59.2% (active)	-80.9% (active)	-87.8% (active)	-18.2% (active)	-45.9% (active)	-60.9% (active)	
CCCCN=C(N)c1ccc(OCCSCCOc2ccc(C(N)=NCCCC)cc2)cc1	59.9%	36.8%	26.3%	93.5%	87%		72.1%	67.8%	115%
Oc1c(Cl)cc(Cl)c(Cl)c1Cc1c(O)c(Cl)cc(Cl)c1Cl	-39.1% (active)	-4.03% (active)	5.01% (active)	-2.22% (active)	18.4%	-17.3% (active)	5.78% (active)	11.1%	-18.3% (active)
Cc1ccc(/C=C/C(=O)c2ccc(F)cc2)s1	85.8%	81.1%	71.7%	57.6%	83%	70.1%	8.11% (active)	11.6%	78.6%
c1ccc(CN=C(NCc2ccccc2)NCc2ccccc2)cc1	60.5%	28.2%	72.2%	61.3%	73.1%	84.7%	65.5%	70.7%	84.8%
COc1ccc(C2=NN(C(C)=O)C(c3c(C)nn(-c4ccccc4)c3N3CCOCC3)C2)cc1 (stereo unspecified)	106%	88.2%	91.9%	77.2%	95%	91.3%	95.4%	88%	
COc1ccc(C2CC(c3ccc(Nc4ccnc5cc(Cl)ccc45)cc3)=NN2C(C)=O)cc1 (stereo unspecified)	107%	55.7%	76.1%	64.7%	54.8%	56.1%	47.2%	40.8%	73.2%
CN1CCN(c2nc3scc(-c4ccccc4)c3c(=O)[nH]2)CC1	104%	90.3%	100%	81.4%	107%	91%	103%	95.5%	
O=C1/C(=C\c2coc3ccccc3c2=O)c2ccccc2N1c1c(Cl)cccc1Cl	85.7%	33.1%	59.5%	42.6%	54.6%	12.6%	21.1%	19%	-7.88% (active)
